Among all 360,000 compounds or so, about 11,000 (3.1%) were called active. What follows is part of a selection rich in actives, with near analogues and random picks from the rest. A number with no mark means an inactive call. Rule as the data show it: active = activity change below about -30%; inactive = the rest.
The molecules below were run against D(1A) dopamine receptor (Homo sapiens) (UniProt P21728) (assay: Antagonist of Human D 1 Dopamine Receptor: qHTS). Settings: HEK293 TREx D1 cells, calcium flux, dopamine EC80; at 10 µM; stronger effect = lower value.
In short: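 Calcium flux readout: force-coupled, inducible Hek293 Trex D1 line, cells induced overnight at 30 C with tetracycline, dye-loaded 30–90 min at RT. Antagonism scored against EC80 dopamine challenge given 180 s after compound.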
% is scaled to controls: 0 for no effect and ±100 for the full control effect.

Sequence of D(1A) dopamine receptor (Homo sapiens) (P21728 whole entry, looked up): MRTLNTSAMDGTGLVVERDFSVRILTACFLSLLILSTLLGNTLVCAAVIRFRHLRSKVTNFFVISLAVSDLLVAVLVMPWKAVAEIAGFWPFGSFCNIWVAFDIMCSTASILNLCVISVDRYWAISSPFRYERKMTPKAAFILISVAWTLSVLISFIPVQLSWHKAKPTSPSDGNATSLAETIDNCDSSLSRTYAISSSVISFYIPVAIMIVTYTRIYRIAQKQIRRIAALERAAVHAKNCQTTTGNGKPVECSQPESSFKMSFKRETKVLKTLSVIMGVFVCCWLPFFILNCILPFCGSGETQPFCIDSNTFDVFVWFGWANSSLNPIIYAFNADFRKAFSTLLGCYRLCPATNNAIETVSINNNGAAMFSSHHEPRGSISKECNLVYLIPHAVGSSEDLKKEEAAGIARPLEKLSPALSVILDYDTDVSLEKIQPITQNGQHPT

With `COc1ccc(C2SCCN2S(=O)(=O)c2ccccc2)cc1OC` (centres undefined) as the molecule, how does the activity change, negative = inhibition read?
Its activity change, negative = inhibition is -1.77%.

How did the activity change, negative = inhibition turn out when `Cc1ccc(CN2CCC(CNC(=O)c3cnn(-c4ccc(C)cc4)c3C3CCN(C(=O)OC(C)(C)C)CC3)CC2)cc1` was run?
The activity change, negative = inhibition was 1.49%.

`COc1ccc(S(=O)(=O)NCC(c2ccc(N(C)C)cc2)N2CCc3ccccc32)cc1OC` (centres undefined) was tested. Which activity change, negative = inhibition did it give?
Its activity change, negative = inhibition is -64.5% (active).

How did the activity change, negative = inhibition turn out when `CN(Cc1ccccc1)C(=O)COc1ccccc1` was run?
The activity change, negative = inhibition was 2.23%.

Which activity change, negative = inhibition does the source give for `CCCN1CCc2nc(N3CCN(C)CC3)ncc2C1` here?
Its activity change, negative = inhibition is -15.6%.

Which activity change, negative = inhibition does the source give for `COc1ccc(-c2noc(CCCC(=O)NC3CCCC3)n2)cc1OC` here?
Its activity change, negative = inhibition is -31.9% (active).

Which activity change, negative = inhibition does the source give for `CCc1ccc(Sc2cc(C(=O)NCCCOC(C)C)c3ccccc3n2)cc1` here?
Its activity change, negative = inhibition is 9.99%.

How did the activity change, negative = inhibition turn out when `COc1ccc(CNc2nc(-c3ccc(Cl)cc3)nn2C(=O)c2ccccc2)cc1` was run?
The activity change, negative = inhibition was -0.876%.

How did the activity change, negative = inhibition turn out when `COc1ccc2[nH]c3c(c2c1)CCN(C(=O)CCC1CCCC1)C3c1ccc(F)cc1` (centres undefined) was run?
Its activity change, negative = inhibition is -3.48%.

For `O=C(Nc1ccc(-c2nc3cc(NC(=O)c4ccccc4Cl)ccc3o2)cc1)c1ccccc1Cl`, which activity change, negative = inhibition is on record?
Its activity change, negative = inhibition is 6.02%.

`CCOc1ccc(C(=O)/C=C/c2cn(CC(O)CN3CCCCCC3)c3ccccc23)cc1` (centres undefined) was tested. Which activity change, negative = inhibition did it give?
Its activity change, negative = inhibition is -35% (active).

For `CCN(Cc1ccccc1)C(=O)Cc1ccc(OC)c(S(=O)(=O)N2CCOCC2)c1`, which activity change, negative = inhibition is on record?
The activity change, negative = inhibition was -8.6%.

For `Cc1ccc2nc(/C(C#N)=C/c3ccccc3F)[nH]c2c1`, which activity change, negative = inhibition is on record?
Its activity change, negative = inhibition is 2.38%.

Which activity change, negative = inhibition does the source give for `CC(=O)Nc1ccc(/C=N/Nc2ccc(C(=O)c3c(C)cc4ccccn34)cc2[N+](=O)[O-])cc1` here?
Its activity change, negative = inhibition is -18.5%.

With `CCCOc1ccc(C2c3c(-c4ccccc4O)n[nH]c3C(=O)N2Cc2cccnc2)cc1` (centres undefined) as the molecule, how does the activity change, negative = inhibition read?
The activity change, negative = inhibition was 27.7%.

Which activity change, negative = inhibition does the source give for `O=C(CC1NCCc2ccccc21)Nc1cccc(Cl)c1` (centres undefined) here?
The activity change, negative = inhibition was -31.7% (active).

With `CCCCN(C)S(=O)(=O)c1ccc(C(=O)Nc2sc3c(c2C(N)=O)CC(C)(C)NC3(C)C)cc1` as the molecule, how does the activity change, negative = inhibition read?
The activity change, negative = inhibition was 18.5%.

With `Cc1ccc(CN(C(=O)COc2ccc(Cl)cc2C)C2CCS(=O)(=O)C2)o1` (centres undefined) as the molecule, how does the activity change, negative = inhibition read?
The activity change, negative = inhibition was -2.94%.

For `O=C1CCCc2cc(S(=O)(=O)N3CCCC(C(=O)NCc4ccccc4)C3)ccc2N1` (centres undefined), which activity change, negative = inhibition is on record?
The activity change, negative = inhibition was -3.91%.

`O=[N+]([O-])/C=C/c1ccc2c(ccn2Cc2ccccc2)c1` was tested. Which activity change, negative = inhibition did it give?
Its activity change, negative = inhibition is -37.9% (active).

With `O=C(Cc1ccc(F)cc1)N1CCN=C1SCc1cccc([N+](=O)[O-])c1` as the molecule, how does the activity change, negative = inhibition read?
Its activity change, negative = inhibition is -1.86%.

How did the activity change, negative = inhibition turn out when `COc1cc(NC(=O)c2cc(C3CC3)nc3c2c(C)nn3-c2ccccc2)cc(OC)c1` was run?
Its activity change, negative = inhibition is 0.344%.

How did the activity change, negative = inhibition turn out when `CCOC(=O)C1CCN(C(=O)CSc2c3c(nc4ccc(Cl)cc24)CCCC3)CC1` was run?
The activity change, negative = inhibition was -13.5%.

With `CCc1cc2c(cc(C(=O)OC)n2Cc2nc(-c3ccc(C)cc3)oc2C)s1` as the molecule, how does the activity change, negative = inhibition read?
The activity change, negative = inhibition was 10.2%.

For `Cc1cccc(C)c1-n1ncc(C(=O)NCCCN2CCCCC2)c1C1CCN(C(=O)OC(C)(C)C)CC1`, which activity change, negative = inhibition is on record?
Its activity change, negative = inhibition is 40.2%.

With `CCOc1cc(/C=C(\C#N)C(=O)Nc2ccccc2C)ccc1OCc1cc(=O)n2nc(CC)sc2n1` as the molecule, how does the activity change, negative = inhibition read?
The activity change, negative = inhibition was 4.8%.

`CC(C)NC(=O)/C(C#N)=C\c1ccc(N(C)C)c(Br)c1` was tested. Which activity change, negative = inhibition did it give?
Its activity change, negative = inhibition is -4.83%.

For `CC(C)(C)c1cc(C(=O)NN)n(Cc2ccc(Cl)cc2Cl)n1`, which activity change, negative = inhibition is on record?
Its activity change, negative = inhibition is -27.8%.

`Cc1cccc2c1-c1sc(C(=O)NCCCN3CCc4ccccc4C3)cc1CO2` was tested. Which activity change, negative = inhibition did it give?
The activity change, negative = inhibition was -31.8% (active).

With `Cc1ccc(OCCSc2nc(-c3cccs3)nc3cc(=O)[nH]n23)cc1Cl` as the molecule, how does the activity change, negative = inhibition read?
Its activity change, negative = inhibition is -20.2%.

For `CCN(CCCNC(=O)c1c(C)oc2ncn(CC(C)C)c(=O)c12)Cc1ccccc1`, which activity change, negative = inhibition is on record?
The activity change, negative = inhibition was 0.919%.

Which activity change, negative = inhibition does the source give for `O=C(CSCc1cnn(-c2ccccc2)c1-n1cccc1)NCc1ccc(Cl)cc1` here?
Its activity change, negative = inhibition is 5.55%.

How did the activity change, negative = inhibition turn out when `Cc1cc2c(s1)c1cnn(Cc3cc(F)c(Cl)cc3Cl)c(=O)c1n2C` was run?
The activity change, negative = inhibition was 3.83%.

With `COc1ccc(CNC(=O)c2ccc3c(c2)nc2n3CCOC2)c(OC)c1` as the molecule, how does the activity change, negative = inhibition read?
The activity change, negative = inhibition was 1.06%.

For `O=C(NCc1ccco1)c1ccc(NS(=O)(=O)c2cccc([N+](=O)[O-])c2)cc1`, which activity change, negative = inhibition is on record?
Its activity change, negative = inhibition is -51.9% (active).

With `Cn1cccc1C(=O)NNC(=O)COc1ccc(Br)cc1` as the molecule, how does the activity change, negative = inhibition read?
The activity change, negative = inhibition was 16.4%.

With `Cc1ccc(Cl)cc1-c1ccc(/C=N/n2cnnc2)o1` as the molecule, how does the activity change, negative = inhibition read?
The activity change, negative = inhibition was -37.1% (active).

For `COC(=O)c1ccccc1NC(=O)c1cnn(-c2ccc(F)cc2)c1-n1cccc1`, which activity change, negative = inhibition is on record?
Its activity change, negative = inhibition is 15%.

For `COc1cccc(C(=O)NCCS(=O)(=O)NCC2CCCO2)c1` (centres undefined), which activity change, negative = inhibition is on record?
The activity change, negative = inhibition was 28.7%.

Which activity change, negative = inhibition does the source give for `Fc1ccccc1Oc1ncnc2c1oc1ccccc12` here?
Its activity change, negative = inhibition is -11.6%.

For `CCC(=O)N1CCc2cc(Br)cc(S(=O)(=O)CCC(=O)N3CCN(c4ccc(F)cc4)CC3)c21`, which activity change, negative = inhibition is on record?
Its activity change, negative = inhibition is -13.8%.

`CCCCCCn1nnc2sc(-c3ccccc3)cc2c1=O` was tested. Which activity change, negative = inhibition did it give?
Its activity change, negative = inhibition is 0.186%.

With `Cc1cccc(OCC(=O)N(Cc2ccc(C(C)C)cc2)Cc2ccco2)c1C` as the molecule, how does the activity change, negative = inhibition read?
Its activity change, negative = inhibition is -14.7%.

For `CN(C)S(=O)(=O)N1CCC(Oc2cccc(C(=O)NCCCC3CCCC3)c2)CC1`, which activity change, negative = inhibition is on record?
The activity change, negative = inhibition was -36.8% (active).

Which activity change, negative = inhibition does the source give for `COc1ccccc1CNC(=O)CCn1c(=O)c2ccccc2n(CC(=O)Nc2cccc(Cl)c2)c1=O` here?
The activity change, negative = inhibition was -3.25%.

`COc1ccc(CCNS(=O)(=O)c2cc(-c3cc(C)no3)ccc2C)cc1OC` was tested. Which activity change, negative = inhibition did it give?
Its activity change, negative = inhibition is 9.26%.

With `O=[N+]([O-])c1ccc2[nH]c3c(c2c1)CCCC3O` (centres undefined) as the molecule, how does the activity change, negative = inhibition read?
The activity change, negative = inhibition was -30.8% (active).

For `Cc1ccc(C(=O)NCCSc2c(C)[nH]c3ccccc23)cc1C`, which activity change, negative = inhibition is on record?
The activity change, negative = inhibition was -23.5%.

How did the activity change, negative = inhibition turn out when `NC(=O)c1ccc(NC(=O)COC(=O)c2c3c(nc4ccccc24)/C(=C\c2ccc4c(c2)OCO4)CCC3)cc1` was run?
The activity change, negative = inhibition was -7.23%.

With `CCn1cc(C(=O)NCCO)c(=O)c2cc(F)c(N3CCN(C)CC3)cc21` as the molecule, how does the activity change, negative = inhibition read?
The activity change, negative = inhibition was -5.03%.

How did the activity change, negative = inhibition turn out when `Cc1ccc(Cl)c(OCC(=O)N(C)CC(=O)Nc2ccc(N3CCOCC3)cc2)c1` was run?
Its activity change, negative = inhibition is -14.5%.

For `COCCn1c(=O)[nH]c(=O)c2cc(C(=O)c3cc(OC)ccc3O)cnc21`, which activity change, negative = inhibition is on record?
The activity change, negative = inhibition was 12.3%.

Which activity change, negative = inhibition does the source give for `Cc1ccc(Cl)cc1N1CCN(S(=O)(=O)c2cc3[nH]c(=O)c(=O)[nH]c3cc2C)CC1` here?
The activity change, negative = inhibition was 1.65%.

`Cc1ccccc1NC(=O)c1cc2c([nH]c1=O)CC(C)(C)CC2=O` was tested. Which activity change, negative = inhibition did it give?
Its activity change, negative = inhibition is -6.86%.

Source: PubChem BioAssay AID504652 (National Center for Advancing Translational Sciences (NCATS), 2011)
